In PubChem BioAssay one finds composite z-score and z-score data, which are given here for 14 molecules.

Test [1] has as its system Plasmodium falciparum Sir2 (PF13_0152, Sir2A). The test is described as follows: Plasmodium falciparum Sir2A binding compounds – biochemical, small-molecule microarray, 635 nm fluorescence, primary screen (AID 1098).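 Note: score merges spot fluorescence intensity with its signal-to-noise ratio.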 The following applies: fluorescence 635 nm, higher = more signal.
The nature of test [2]: probe aDKK1 binding to arrayed compounds – biochemical, biotinylated probe, 635/667 nm fluorescence, primary screen (AID 1099).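 Note: score merges 667nm spot fluorescence with signal to noise across triplicate slides; reference of the scale not given here.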 Conditions: small-molecule microarray, higher = more signal.
Test [3] is described as follows: probe aCHRDL2 binding to arrayed compounds – biochemical, biotinylated probe, 635/667 nm fluorescence, primary screen (AID 1100). Conditions: small-molecule microarray, higher = more signal.
The nature of test [4]: change in splice reporter luminescence, either direction, cell-based, HEK293, spliceosome inhibition project, primary screen (AID 1101).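 Note: HEK293 cells carrying a splicing-competent luciferase reporter gene; test concentration not given here.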 The following applies: HEK293 splicing luciferase reporter, 24 h, higher = more signal, called active from +8 up or from −8 down. Background: In a reporter assay the amount or activity of a reporter protein is the signal.
Test [5] concerns the target Fibroblast growth factor 10 (Homo sapiens) (UniProt O15520). The test is described as follows: compounds binding fibroblast growth factor 10 – biochemical, small-molecule microarray, 635 nm fluorescence, primary screen (AID 1102). The following applies: FGF10 binding, fluorescence 635 nm, higher = more signal.
Test [6] concerns glycogen synthase kinase-3 (GSK3A per assay name; protocol says GSK3B). The test is described as follows: compounds binding glycogen synthase kinase-3 – biochemical, small-molecule microarray, 635 nm fluorescence, GSK3A, primary screen (AID 1103). Note: the record names both GSK3A and GSK3B. Conditions: fluorescence 635 nm, higher = more signal.
The target in test [7] is Epidermal growth factor receptor (Homo sapiens) (UniProt P00533). The test is described as follows: compounds binding epidermal growth factor receptor – biochemical, small-molecule microarray, 635 nm fluorescence, primary screen (AID 1104).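 Note: score merges 667 nm emission intensity with spot signal to noise over triplicate slides.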 The following applies: EGFR binding, higher = more signal.
For test [8], the target named is Follistatin-related protein 3 (Homo sapiens) (UniProt O95633). The test is described as follows: compounds binding follistatin-related protein 3 – biochemical, small-molecule microarray, 635 nm fluorescence, primary screen (AID 1105).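 Note: score merges emission near 667 nm and signal to noise per printed spot across three slides.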 Conditions: FSTL3 binding, higher = more signal.
Test [9] has as its target Dickkopf-related protein 1 (Homo sapiens) (UniProt O94907). The test is described as follows: small molecules binding DKK1 protein – biochemical, small-molecule microarray, 635 nm fluorescence scan, primary screen (AID 1106).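 Note: score merges emission near 667 nm with signal to noise over three replicate slides.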 The following applies: higher = more signal.
Test [10] relates to Inhibin beta A chain (activin A). The test is described as follows: small molecules binding activin A – biochemical, small-molecule microarray, 635 nm fluorescence scan, primary screen (AID 1107).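 Note: mouse activin A protein probed at 4.33 µg/mL on printed slides; score merges bound-protein fluorescence near 667 nm with spot signal-to-noise.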 The following applies: INHBA, higher = more signal.

The structures appear in SMILES notation. Active and inactive are the calls of the source.

Sequence of Dickkopf-related protein 1 (Homo sapiens) (O94907 whole entry, looked up): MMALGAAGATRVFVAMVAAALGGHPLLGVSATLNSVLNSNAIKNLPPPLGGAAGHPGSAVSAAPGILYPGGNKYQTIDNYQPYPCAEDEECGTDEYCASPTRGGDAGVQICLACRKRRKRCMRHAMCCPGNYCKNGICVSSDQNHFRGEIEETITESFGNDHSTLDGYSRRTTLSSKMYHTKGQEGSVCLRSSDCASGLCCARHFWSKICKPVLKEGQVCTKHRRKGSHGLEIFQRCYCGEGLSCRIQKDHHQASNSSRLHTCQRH
Sequence of Follistatin-related protein 3 (Homo sapiens) (O95633 whole entry, looked up): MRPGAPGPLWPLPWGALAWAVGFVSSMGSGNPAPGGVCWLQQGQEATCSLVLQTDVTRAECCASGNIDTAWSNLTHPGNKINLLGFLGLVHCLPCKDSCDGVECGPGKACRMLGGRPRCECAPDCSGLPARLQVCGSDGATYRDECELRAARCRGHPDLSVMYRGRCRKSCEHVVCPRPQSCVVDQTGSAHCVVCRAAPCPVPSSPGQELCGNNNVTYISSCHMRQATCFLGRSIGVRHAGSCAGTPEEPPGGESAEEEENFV
Sequence of Epidermal growth factor receptor (Homo sapiens) (P00533 whole entry, looked up): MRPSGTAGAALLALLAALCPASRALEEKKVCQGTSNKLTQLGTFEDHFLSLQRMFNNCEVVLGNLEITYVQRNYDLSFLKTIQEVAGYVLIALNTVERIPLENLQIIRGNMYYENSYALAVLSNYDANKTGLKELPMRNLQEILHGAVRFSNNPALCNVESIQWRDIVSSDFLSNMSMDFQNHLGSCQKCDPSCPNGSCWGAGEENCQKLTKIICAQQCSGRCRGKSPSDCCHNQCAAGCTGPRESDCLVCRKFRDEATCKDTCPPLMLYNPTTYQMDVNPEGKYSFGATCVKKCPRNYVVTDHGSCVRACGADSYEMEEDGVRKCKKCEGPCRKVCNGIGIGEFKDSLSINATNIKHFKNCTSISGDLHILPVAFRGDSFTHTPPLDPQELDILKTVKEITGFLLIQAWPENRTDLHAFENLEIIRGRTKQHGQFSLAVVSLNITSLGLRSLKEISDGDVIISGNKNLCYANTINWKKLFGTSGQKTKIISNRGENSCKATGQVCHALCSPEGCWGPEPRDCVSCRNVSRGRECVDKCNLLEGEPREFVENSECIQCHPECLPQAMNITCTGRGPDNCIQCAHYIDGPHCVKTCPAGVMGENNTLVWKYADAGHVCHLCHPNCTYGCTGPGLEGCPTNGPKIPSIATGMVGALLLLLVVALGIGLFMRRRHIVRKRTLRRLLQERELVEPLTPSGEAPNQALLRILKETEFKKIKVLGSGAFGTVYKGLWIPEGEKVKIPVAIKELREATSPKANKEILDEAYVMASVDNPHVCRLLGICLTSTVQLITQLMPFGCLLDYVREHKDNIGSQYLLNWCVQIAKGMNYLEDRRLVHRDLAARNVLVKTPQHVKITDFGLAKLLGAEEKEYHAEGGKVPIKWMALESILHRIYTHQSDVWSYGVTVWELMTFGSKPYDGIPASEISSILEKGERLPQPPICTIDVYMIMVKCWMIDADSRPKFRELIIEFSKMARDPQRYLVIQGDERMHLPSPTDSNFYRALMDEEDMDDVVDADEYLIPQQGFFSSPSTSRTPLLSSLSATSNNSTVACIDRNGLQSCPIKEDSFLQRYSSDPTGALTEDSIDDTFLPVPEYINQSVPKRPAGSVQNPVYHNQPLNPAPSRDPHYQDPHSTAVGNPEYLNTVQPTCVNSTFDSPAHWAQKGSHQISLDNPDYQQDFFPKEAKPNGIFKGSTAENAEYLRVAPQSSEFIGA
Sequence of Fibroblast growth factor 10 (Homo sapiens) (O15520 whole entry, looked up): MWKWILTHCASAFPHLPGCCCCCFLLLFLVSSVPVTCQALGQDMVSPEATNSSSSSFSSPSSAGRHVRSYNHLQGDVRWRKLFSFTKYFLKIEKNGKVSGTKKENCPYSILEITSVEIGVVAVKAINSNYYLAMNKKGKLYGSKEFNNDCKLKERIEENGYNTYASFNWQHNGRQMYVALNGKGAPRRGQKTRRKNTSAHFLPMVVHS

For the molecule `CN1C(=O)C2C=CC(C(O)c3cccc4ccccc34)N(NC(=O)OC(C)(C)C)C2C1=O` (stereo not given), the composite z-score was 1.37 in [1]; 1.33 in [2]; 1.43 in test [3]; 0.373 in test [5]; 1.03 in test [6]; -0.0459 in test [7]. Besides, the composite z-score was 0.85 in test [8], -0.123 in test [9] and 0.844 in test [10]. The z-score in test [4] is 2.35 (inactive).

Take `CC(C)=CCCC(C)=CC(O)C1C=CC2C(=O)N(c3ccccc3)C(=O)C2N1Nc1ccc([N+](=O)[O-])cc1` (stereo not given): the composite z-score in test [1] was 1.29; in test [2], -0.0499; in [3] it was 0.77; in [5] it was 0.74; in test [6], 1.34; in test [7], 0.0387. The composite z-score was 0.996 in [8], -0.4 in test [9] and 0.387 in test [10]. The z-score in test [4] is 0.644 (inactive).

In the case of `COc1ccc([Si](C)(C)[C@H]2[C@H](CCn3cc(CCO)nn3)O[C@@]3(C(=O)N(Cc4cccc(N5C(=O)c6cccc7cccc5c67)c4)c4ccccc43)[C@@H]2C)cc1`, the composite z-score was 1.23 in test [1]; -0.0314 in test [2]; -0.567 in [3]; 1.27 in test [5]; 0.719 in test [6]; 0.268 in test [7]. Besides, the figures for the composite z-score in test [8], in test [9] and in test [10] were 0.81, 0.848 and -0.427, respectively. The z-score in test [4] is -1.61 (inactive).

Consider `COC(=O)[C@@]1(Cc2ccc(OC)cc2)[C@H]2c3cc(C(=O)N(C)C)n(Cc4cc(F)c(F)c(F)c4)c3C[C@H]2CN1C(=O)c1ccccc1`, for which the composite z-score turned out to be 0.85 in [1]; 1.59 in test [2]; 1.03 in [3]; 0.519 in test [5]; 1.02 in test [6]; 0.261 in test [7]. The results for the composite z-score in test [8], in [9] and in [10] were 0.745, -0.958 and 0.882, respectively. Besides, the z-score in test [4] is -2.2 (inactive).

As for `C[C@]12C(=O)N(CCCO)[C@@H]3C(=O)N(c4ccc(Cl)cc4)CC=CC31O[C@@H]1/C=C\CCCOC(=O)C12` (stereo not given in full), the composite z-score in [1] was 1.83; in test [2], -0.275; in test [3], 0.62; in test [5], -0.747; in test [6] it was -1.07; in [7] it was -0.887. Moreover, the composite z-score in [8] was -0.538; in test [9], -1.01; in test [10] it was 0.232. In addition, in test [4], the z-score is 0.158 (inactive).

As to `CCOC(=O)C1=CC[C@@H](c2ccccc2)N(S(=O)(=O)c2ccc(C)cc2)[C@H]1C=C(C)C`, the composite z-score in test [1] was 0.625; in test [2] it was 0.367; in test [3] it was 0.688; in test [5], 1.02; in test [6] it was 0.604; in [7], 1.01. For the same molecule, the composite z-score in [8] came to 1.38; in [9] it was 0.226; in [10], 1.11. For the same molecule, in [4], the z-score was -0.925 (inactive).

Consider `C=C(COC)/C(=C/C[C@@H](OC(=O)c1ccncc1)c1cccc(OCCO)c1)c1cc(C(=O)OC)ccc1OC`, for which the composite z-score in [1] is 0.756; in [2], -0.183; in [3], -0.471; in [5], 1.62; in test [6], 1.2; in test [7], 0.29. The composite z-score was 0.902 in test [8], 0.167 in test [9] and 0.997 in [10]. In addition, in test [4], the z-score was -0.651 (inactive).

For `COCCOC(=O)N1C(=O)[C@@]2(c3cc(C#CCNC(N)=O)ccc31)[C@H](c1ccc(OCCO)cc1)N1[C@H](c3ccccc3)[C@H](c3ccccc3)OC(=O)[C@H]1[C@@H]2C(=O)N1CCN(c2ncccn2)CC1`, the composite z-score in [1] turned out to be 0.832; in test [2], 0.46; in [3], 0.978; in test [5], 1.25; in test [6], 0.824; in [7], 0.612. Moreover, the values for the composite z-score in test [8], in test [9] and in [10] were 1.3, 0.564 and 1.46, respectively. Further, the z-score in test [4] was -0.37 (inactive).

For the molecule `COc1ccc([Si](C)(C)[C@H]2[C@H](CC(=O)N3CCC[C@H]3CO)O[C@@]3(C(=O)N(Cc4ccc(N5C(=O)c6cccc7cccc5c67)cc4)c4ccccc43)[C@@H]2C)cc1`, the composite z-score in test [1] stood at 1.4; in test [2] it was 0.184; in test [3], 0.0075; in test [5], 0.651; in [6] it was 1.2; in test [7], 0.6. Also, the composite z-score was 1.35 in test [8], 0.736 in test [9] and 0.4 in [10]. Also, the z-score in [4] is -1.17 (inactive).

As for `C=CCN1C(=O)[C@@]2(O[C@@H](CCO)[C@H]([Si](C)(C)c3ccc(OC)cc3)[C@H]2C)c2cc(NC(=O)[C@H](C)O)ccc21`, the composite z-score in test [1] was 1.53; in test [2], -0.474; in test [3], -0.0061; in test [5], 1.26; in test [6] it was 1.3; in [7], -0.242. Also, the values for the composite z-score in test [8], in [9] and in test [10] were 0.254, 0.147 and -0.156, respectively. Besides, the z-score in test [4] is -2.46 (inactive).

In the case of `CC1CC/C=C\[C@H]2OC34C=CCN(Cc5ccccc5)C(=O)[C@H]3N(CCO)C(=O)[C@@H]4C2C(=O)O1` (stereo not given in full), the composite z-score in [1] is 1.59; in test [2] it was -0.0038; in [3], 0.681; in [5] it was 0.237; in test [6] it was -0.252; in [7] it was -1.11. Moreover, the composite z-score in test [8] was -1.07; in test [9] it was -0.798; in test [10], 1.23. In test [4], the z-score is 0.229 (inactive).

As for `Cc1ccc(N2C(=O)c3ccccc3[C@](C)(C(=O)NC(C)C)[C@@H]2c2ccc(CO)cc2)nc1`, the composite z-score is 0.118 in [1]; -0.0537 in test [2]; 1.04 in test [3]; -1.22 in [5]; -0.738 in [6]; -1.21 in test [7]. Moreover, the composite z-score in test [8] was -2.01; in test [9], -1.63; in test [10] it was -2.54. In addition, the z-score in [4] is 0.415 (inactive).

With `COC(=O)[C@@]1(Cc2ccc(OC)cc2)[C@H]2c3cc(C(=O)N(C)C)n(CCF)c3C[C@H]2CN1C(=O)c1ccccc1`, the composite z-score amounted to 1.17 in test [1]; 1.23 in test [2]; 0.923 in test [3]; 0.601 in test [5]; 1.14 in test [6]; 0.185 in [7]. The composite z-score in [8] was 1.03; in test [9] it was -0.123; in [10], 0.854. Moreover, the z-score in [4] is -0.674 (inactive).

Regarding `CCCC[C@@H](O)C1=C(COc2ccccc2)Cn2c(=O)n(-c3ccccc3)c(=O)n2[C@H]1CO`, the composite z-score in test [1] is -0.229; in test [2], -0.396; in test [3], -0.444; in [5], 0.217; in test [6], 0.106; in [7], 0.111. For the same molecule, the composite z-score is -0.423 in test [8], -0.0681 in [9] and 0.606 in [10]. The z-score in test [4] is -2.11 (inactive).
